This excerpt belongs to a sample that is enriched for hits.
hDAT+cocaine – modulates human dopamine transporter uptake under cocaine; Q01959; LLC-PK1 hDAT cells, [14C]-dopamine uptake with cocaine IC80; actives deviate in either direction; B-score at 10 µM; 110,000 tested, 1.3% active; AID 449768;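 active = Z score or B-score, a plate-position-corrected score, falls beyond the plate's 99.7% confidence bounds, in either direction; inactive = both scores lie inside the 99.7% bounds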;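 note: scored against the spread of the other compound wells on the same plate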
Target sequence (Q01959 whole entry, looked up): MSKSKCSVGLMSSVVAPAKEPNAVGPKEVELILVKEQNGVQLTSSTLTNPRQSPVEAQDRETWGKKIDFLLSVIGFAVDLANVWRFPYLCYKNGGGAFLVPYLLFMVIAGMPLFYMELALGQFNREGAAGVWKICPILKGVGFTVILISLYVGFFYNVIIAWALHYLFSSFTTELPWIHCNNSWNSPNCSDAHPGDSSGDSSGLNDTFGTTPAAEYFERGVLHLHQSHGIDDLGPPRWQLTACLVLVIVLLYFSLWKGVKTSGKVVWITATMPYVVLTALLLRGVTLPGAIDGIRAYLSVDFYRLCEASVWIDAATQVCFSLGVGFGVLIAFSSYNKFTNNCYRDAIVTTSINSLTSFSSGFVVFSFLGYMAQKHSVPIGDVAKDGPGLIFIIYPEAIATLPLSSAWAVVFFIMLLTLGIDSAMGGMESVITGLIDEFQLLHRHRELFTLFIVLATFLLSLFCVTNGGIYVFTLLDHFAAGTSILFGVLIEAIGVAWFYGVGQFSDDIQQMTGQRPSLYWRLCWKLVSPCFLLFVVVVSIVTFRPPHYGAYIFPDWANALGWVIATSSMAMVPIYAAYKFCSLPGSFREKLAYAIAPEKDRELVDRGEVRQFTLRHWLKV
EphB4 ephrin blk – EphB4-ephrin-B2 interaction antagonism | EphB4 LBD / TNYL-RAW-Alexa532 peptide, fluorescence polarization | inhibition, % at 7 µM | 97,000 tested, 0.15% active | AID 720 | P54760;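 active = inhibition above the screen-wide mean inhibition plus 3 SD, cut at about 15% in these data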;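 note: 0% = DMSO wells and 100% = excess unlabeled TNYL-RAW peptide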
D1 allo mod – allosterically modulates the human D1 dopamine receptor; 58,000 tested, 5.9% active; B-score at 10 µM; HEK293 D1, CRE-luciferase, dopamine EC30 potentiation; actives deviate in either direction; P21728;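 active = luminescence count or its row- and column-corrected plate score outside the 99.7% band of the plate's sample wells, on either side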
D1 mod confirm – D1 receptor (human) allosteric modulation, confirmed; shares compounds with D1 allo mod; HEK293 D1 CRE-luciferase, dopamine EC30 potentiation; stronger effect = higher value; luminescence at 10 µM; 2,200 tested, 88% active; AID 642;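 active = luminescence in either of two replicates above the same-plate mean plus 3 SD of the low-dose dopamine control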
D1 ag no DA – activates D1 CRE-luciferase signal without dopamine present | shares compounds with D1 allo mod | HEK293 D1 CRE-luciferase, luminescence, no dopamine; stronger effect = higher value | luminescence at 10 µM | 1,900 tested, 0.8% active | AID 646; in the data active = luminescence above about 3900
Isoprot counter – counter-screen for D1 modulators: isoproterenol response in HEK293 cells; shares compounds with D1 allo mod; AID 647; 2,200 tested, 63% active; calls only at 10 µM; HEK293 D1 CRE-luciferase, isoproterenol EC30 counter-screen;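 active = luminescence in either replicate above plate mean of wells with a partly effective reference agonist dose plus 3 SD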;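 note: isoproterenol raises cAMP through native beta-adrenoceptor Gs so signal bypasses D1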
* marks the source's active call; other numbers are inactive results; i = inactive; nt = not tested or not shown; + = active, no number.

SMILES	hDAT+cocaine	EphB4 ephrin blk	D1 allo mod	D1 mod confirm	D1 ag no DA	Isoprot counter
O=C(/C=C/c1ccc(O)cc1)c1ccc(NC2=C(N3CCCCC3)C(=O)c3ccccc3C2=O)cc1	2.4	-9	nt	nt	nt	nt
CCOc1cc(CN2CCN(C(=O)c3ccco3)CC2)ccc1OC	-0.37	nt	0.35	nt	nt	nt
c1ccc(Cn2c(-c3cncs3)nc3ccccc32)cc1	-1.3	1	nt	nt	nt	nt
O=c1oc2ccccc2n1CCCCCn1c(=O)oc2ccccc21	-0.84	2	0.18	nt	nt	nt
CC1(C)Oc2ccc3ccc(=O)oc3c2/C(=C/NC2CCCCC2)C1=O	0.18	0	nt	nt	nt	nt
CC1CCCCN1CCNC(=O)CC1Oc2ccccc2NC1=O (stereo unspecified)	0.32	3	0.33	nt	nt	nt
Cc1nc(COC(=O)c2c(C)nn(-c3ccccc3)c2C)cs1	0.57	6	6.9*	8048*	1512	+
COc1ccc(-c2csc(NC(CO)c3nc4ccccc4n3Cc3ccc(C)cc3)n2)cc1 (stereo unspecified)	0.0029	nt	nt	nt	nt	nt
COCCN1C(=O)N[C@@H](c2ccco2)C(C(=O)OC)=C1C	-0.34	nt	nt	nt	nt	nt
COC(=O)c1cc(NC(=O)c2ccccc2)c(=O)oc1C/C=N\OCc1ccc(Cl)cc1Cl	0.75	-3	nt	nt	nt	nt
COc1ccc(OC)c(S(=O)(=O)NC(C)(C)C)c1	0.26	1	nt	nt	nt	nt
O=C1CC(c2ccc(F)cc2)Sc2ccccc2N1 (stereo unspecified)	1.9	4	28*	22156*	1556	+
N#Cc1c(N2CCN(C(=O)c3ccco3)CC2)nc(-c2ccccc2)c2c1CCCC2	0.38	7	2.8*	13716*	1492	+
COc1cc(S(=O)(=O)NCC2CCCO2)ccc1Br (stereo unspecified)	-0.049	2	nt	nt	nt	nt
O=C(Nc1ccc(S(=O)(=O)Nc2nccs2)cc1)C1CCCCC1	0.33	nt	nt	nt	nt	nt
Cc1ccccc1Nc1nc(N)nc(CSc2nnc(-c3ccccc3)n2C)n1	1.6	-1	nt	nt	nt	nt
COC(=O)Cc1[nH]nc2c1C(c1cccc(OC)c1OC)C(C#N)=C(N)O2 (stereo unspecified)	-0.86	nt	0.007	nt	nt	nt
CCCCC(=O)Nc1ncc2c(n1)CC(C)(C)CC2=O	-1.7	-5	3*	5316	nt	i
COc1ccc(-c2cc3nc4n(c(=O)c3s2)CCC4)cc1	0.56	-8	-5.9*	nt	nt	nt
CCOCCOC(=O)C1=C(C)Nc2ccc(C)cc2S1	1.1	nt	3.9*	7892*	1460	i
CCOc1ccc(/C=N/n2c(SC)nnc(C(C)(C)C)c2=O)cc1	0.49	4	nt	nt	nt	nt
COC(=O)C1=C(C)N(Cc2ccco2)C(=O)N[C@H]1c1cccc(C(F)(F)F)c1	0.91	nt	nt	nt	nt	nt
CC(C)c1ccc(S(=O)(=O)N2CCN(C(=O)c3cccc(F)c3)CC2)cc1	-0.0058	-11	-0.071	nt	nt	nt
COc1ccc(C2=NOC(C(=O)NC3CCCCC3)C2)cc1OC (stereo unspecified)	-0.11	5	4.6*	14608*	1788	i
COc1cccc(-c2cc(C(F)(F)F)nc(NCc3ccco3)n2)c1	-0.7	0	3*	7368*	nt	+
SMILES	hDAT+cocaine	EphB4 ephrin blk	D1 allo mod	D1 mod confirm	D1 ag no DA	Isoprot counter
COCCn1c(SCC(=O)Nc2sccc2C(N)=O)nc2cc(Cl)ccc2c1=O	0.025	3	nt	nt	nt	nt
Cc1nc(N)sc1N=Nc1ccc(F)cc1	-0.27	-6	nt	nt	nt	nt
O=C(Nc1cccnc1)c1ccccc1Oc1ccccc1	-0.13	0	6.3*	15336*	1584	+
Cn1c(=O)c2c(nc(SCCCC#N)n2Cc2c(F)cccc2Cl)n(C)c1=O	0.1	2	5.8*	7192*	1824	+
Clc1cccc(NCc2nnc(SCc3ccccc3)o2)c1	-0.35	-4	3.2*	7948*	nt	i
O=C(CN(C(=O)CSc1nnc(COc2ccccc2)o1)c1ccc(F)cc1)NC1CCCCC1	-0.37	4	3.2*	5428	1512	i
O=C(/C=C/c1cccs1)N1CCC2(CC1)Oc1ccc(Cl)cc1C(=O)C21CC(c2ccccc2)=NO1 (stereo unspecified)	0.012	nt	nt	nt	nt	nt
COC(CNC(=O)c1cc(C)nn1-c1ccccc1)OC	-0.5	5	nt	nt	nt	nt
COc1cccc(-n2c(SC)nnc2-c2cnccn2)c1	-0.36	2	14*	5740	1548	i
N#Cc1c(-c2ccco2)cc(-c2ccccn2)nc1N	0.43	-2	6.5*	12544*	1548	+
Cc1ccc(/C=C/c2nnc(-c3ccccc3)o2)cc1	0.59	0	nt	nt	nt	nt
O=C1CNCc2[nH]c3ccccc3c2N1c1ccccc1	-0.0015	2	1.8	nt	nt	nt
O=C(O)CCC(=O)Nc1ccc(Cc2ccc(NC(=O)CCC(=O)O)cc2)cc1	-1.1	-2	nt	nt	nt	nt
Cc1nc2sc(C(c3ccccc3)N3CC(C)OC(C)C3)c(O)n2n1 (stereo unspecified)	0.17	-9	-0.0048	nt	nt	nt
COc1ccc(/C=C/C(=O)c2sc(-c3ccccc3)nc2C)cc1	2.3	-1	nt	nt	nt	nt
C#CCOCCOCCOCCNc1nc(N2CCN(C(=O)[C@H](CCC(=O)O)n3cc(C(N)CO)nn3)CC2)nc(N2CCN(C(=O)[C@H](CCC(=O)O)n3cc(C(N)CC(C)C)nn3)CC2)n1 (stereo partly specified)	-0.23	nt	nt	nt	nt	nt
Nn1c(SCc2cccc3ccccc23)nnc1-c1ccco1	0.78	-1	-0.44	nt	nt	nt
COc1cccc(CNc2ccc(S(=O)(=O)Nc3nccs3)cc2)c1O	-0.29	-5	12*	14616*	1520	+
CCC(=O)c1ccc(N2CCOCC2)c(F)c1	-1.6	1	nt	nt	nt	nt
CCCn1c(SCC(=O)NC(=O)NCc2ccco2)n[nH]c1=O	-0.33	-2	-1	nt	nt	nt
COC(=O)c1ccc(Cn2nnc3c(sc4nc(N5CCOCC5)c5c(c43)CCCC5)c2=O)o1	nt	2	nt	nt	nt	nt
COc1ccc(C2=NOC(C(=O)NCc3cccs3)C2)cc1OC (stereo unspecified)	0.16	5	nt	nt	nt	nt
Cc1nnc(NC(=O)c2ccc(-c3cccc(C(F)(F)F)c3)o2)s1	-0.49	2	nt	nt	nt	nt
COc1ccc2oc(=N)c(-c3nnc4n3CCCCC4)cc2c1	1.4	0	nt	nt	nt	nt
CC(C)Nc1nc(-c2ccccc2)nc(-n2ccnc2)n1	-0.18	6	11*	23348*	1840	+
SMILES	hDAT+cocaine	EphB4 ephrin blk	D1 allo mod	D1 mod confirm	D1 ag no DA	Isoprot counter
CCSc1nc2c(c(=O)n1Cc1ccccc1)SC(C)C2 (stereo unspecified)	0.57	-3	3.4*	11532*	1552	i
C#CCNC(=O)C1=C[C@@H](c2ccc(C(F)(F)F)cc2)[C@H](CCCO)[C@@H](OCC)O1	0.33	nt	nt	nt	nt	nt
Cc1nc2cc(N3CCCCC3)c(NC(=O)c3ccncc3)cc2c(=O)n1Cc1ccc(Cl)cc1	nt	6	nt	nt	nt	nt
COc1ccccc1-n1c(C)cc(C=O)c1C	-0.81	-2	nt	nt	nt	nt
Cc1ccc2c(c1)N(C(=O)NC1CCCCC1)C(C)(C)CC2C (stereo unspecified)	-0.96	-7	nt	nt	nt	nt
CC(=O)Nc1nc2cc3c(cc2s1)OCO3	-0.0024	-5	-1.3	nt	nt	nt

Compound activity from PubChem.
